Experimental findings from ChEMBL document CHEMBL5308504, “Tm Shift (DSF) assay results for EUbOPEN Chemogenomics Library” (2023) are described below.

Several values for one entry are separate records, joined by “and”; a condition that tells them apart may be missing. Identical values can stand only once.

For this test, the target named is Bromodomain-containing protein 4 (Homo sapiens) (UniProt O60885). The note with it: Compound concentration 20.0 uM, Protein concentration 2.0 uM, Result type QC Liability.
As for `O=C(O)CCCN1CCC[C@H]1COc1ccc(Oc2ccc(Cl)cc2)cc1`, the ΔTm was -2.86 °C.
`Nc1ncnc2c1ccn2[C@@H]1O[C@H]([C@@H](O)c2ccccc2)[C@@H](O)[C@H]1O`: the thermal shift (ΔTm) was -2.22 °C.
The figure for `NC(=O)OC[C@H](NC(=O)Cn1nc(-c2ccc(Cl)cc2)n(C[C@H](O)C(F)(F)F)c1=O)c1cccc(C(F)(F)F)c1` is 0.39 °C; for `CCC(=O)N[C@@H]1CC[C@H](C(=O)N(C)c2ccc(-c3nc4ccccc4o3)cc2)C1` it is -0.34 °C.
The figure for `CC(=O)c1c(C)c2cnc(Nc3ccc(N4CCN(CCOCCOCCOCCNC(=O)COc5cccc6c5C(=O)N(C5CCC(=O)NC5=O)C6=O)CC4)cn3)nc2n(C2CCCC2)c1=O` (centres undefined) is -1.51 °C; for `Cc1cc(OCCC(C)(C)O)cc(C)c1-c1ccc(F)c2c1CC[C@H]2Oc1ccc2c(c1)OC[C@H]2CC(=O)O` it is -2.75 °C.
In the case of `CC(C)C(=O)N1CCC(c2cn(C)c3ncc(NC(=O)c4cccc(C#N)c4)c(C(F)(F)F)c23)CC1`, the ΔTm is -2.27 °C.
For `CCNC1=N[C@@H]2[C@@H](O)[C@H](O)[C@@H](CO)O[C@@H]2S1` the value was -1.49 °C; for `CC(C)c1cnc(NC(=O)Cc2ccccc2)s1`, -1.14 °C.
For `COc1cc(C(=O)NCCOCCOCCOCC(=O)N[C@H](C(=O)N2C[C@@H](O)C[C@H]2C(=O)NCc2ccc(-c3scnc3C)cc2)C(C)(C)C)ccc1Nc1ncc(C(F)(F)F)c(Oc2cccc3c2C(=O)CC3)n1` the value was 0.11 °C; for `CS(=O)(=O)NC(=O)CCC/C=C\C[C@H]1C(=O)C[C@@H](O)[C@@H]1/C=C/[C@@H](O)COc1ccccc1`, -2 °C; for `CC(C(=O)Nc1cc(C#N)ccc1CCCC(=O)O)c1ccc(F)c2ccccc12` (centres undefined), -0.24 °C.
`O=C(O)c1cccc(C2=C(c3cc(Cl)ccc3OCc3ccc(F)cc3F)CCC2)n1`: the ΔTm was -0.65 °C.
For `O=C(NCc1ccc(F)cc1)C1CCN(S(=O)(=O)c2cc(Cl)cc(Cl)c2)CC1` the value was -0.4 °C.
For `O=C(O)Cc1cc(I)c(Oc2ccc(O)c(I)c2)c(I)c1` the value was -5.23 °C.
The figure for `NCc1ccc(OCCCc2sc(-c3ccc4c(c3)/C(=N/Nc3nc5ccccc5s3)CCC4)nc2C(=O)O)cc1` is -11 °C; for `CC[C@@H](Nc1c(C#N)c(-c2ccc(-c3cccc(C)c3F)cc2)nc2cnccc12)C(=O)O` it is -1.25 °C; for `CC(=O)O[C@H]1C(=O)[C@@]2(C)[C@H]([C@H](OC(=O)c3ccccc3)[C@]3(O)C[C@H](OC(=O)[C@H](O)[C@@H](NC(=O)c4ccccc4)c4ccccc4)C(C)=C1C3(C)C)[C@]1(OC(C)=O)CO[C@@H]1C[C@@H]2O` it is -0.05 °C.
`CCS(=O)(=O)c1ccc(OC)c(Nc2ncc(-c3cccc(F)c3)o2)c1`: the ΔTm is -2.4 °C.
For `CCN(C)C(=O)c1ccc2c(c1)NC(=O)/C2=C(\NC1CCN(C)CC1)c1ccccc1` the value was 0.55 °C; for `c1ccc(C2CCN(c3cnc4c(N5CCOCC5)nccn34)CC2)cc1`, -0.69 °C; for `COc1c(NC(=O)c2cc3cccc(Oc4ccnc(C(=O)N5CCN(C)CC5)c4)c3n2C)cc(C(C)(C)C)cc1NS(C)(=O)=O`, -2.76 °C.
For `CCN(C)S(=O)(=O)Nc1cccc(-c2ccc3c(NC(=O)C4CC4)n[nH]c3c2)c1` the value was 0.55 °C; for `CCc1cc2c(cc1N1CCC(N3CCOCC3)CC1)C(C)(C)c1[nH]c3cc(C#N)ccc3c1C2=O`, -2.92 °C; for `Nc1nc(-c2nn(Cc3ccccc3F)c3ncccc23)ncc1C1CC1`, 1.11 °C.
As for `Cc1ccc2c(NS(=O)(=O)c3ccccc3Cl)cccc2c1Oc1ncccc1-c1ccnc(N[C@H]2CCCNC2)n1`, the ΔTm was found to be 0.99 °C.
The figure for `C[C@@H]1C[C@H](C)CN(c2ncc(Cl)c(Nc3ccc4c(c3)cc(OC(C)(C)C(=O)O)c(=O)n4C)n2)C1` is -0.93 °C; for `NC1(c2ccc(-c3nc4c(O)ccnn4c3-c3ccccc3)cc2)CCC1` it is -0.63 °C.
For `CO[C@H]1CC[C@H](N(c2cc(F)c(Oc3ncc(Cn4nccn4)cc3C(F)(F)F)cc2C(=O)O)C(=O)[C@H]2CC[C@H](C)CC2)CC1` the value was 0.94 °C; for `CCOC(=O)N1CCC(CN(Cc2ccc(Cl)cc2)Cc2ccc([N+](=O)[O-])s2)C1` (centres undefined), -2.61 °C; for `CN(C)C(=O)c1sc2nc(N3CCC(S(C)(=O)=O)CC3)cc(C(F)(F)F)c2c1N`, -3.42 °C and 1.01 °C.
For `COCCCS(=O)(=O)c1cc(C)c(-c2ccc(F)c3c2CC[C@H]3Oc2ccc3c(c2)OC[C@H]3CC(=O)O)c(C)c1` the value was -0.25 °C; for `COc1cc(C)c(S(=O)(=O)N(C)CCC(=O)N[C@H]2CC[C@@H](N3CCC4CN(C)CC4C3)CC2)c(C)c1` (some centres undefined), -4.82 °C.
For the compound `CC(C)[C@H](CO)Nc1nc(Nc2ccc(C(=O)O)c(Cl)c2)c2ncn(C(C)C)c2n1`, the ΔTm came out at 0.61 °C.
For `Cc1cc2c(ncn2C2(C)CN(C(=O)c3ccn(CC4CCN([C@H]5C=CCCCC5)CC4)c3)C2)c(N)n1` the value was -1.87 °C.
The figure for `CCOC(=O)/N=C(\N)c1ccc(OCc2cccc(COc3ccc(C(C)(C)c4ccc(OC(=O)OCC)cc4)cc3)c2)cc1` is -10.4 °C; for `N#Cc1c(SCc2csc(-c3ccc(Cl)cc3)n2)nc(N2CCCC2)c(C#N)c1-c1ccc(OCCO)cc1` it is -0.25 °C.
The figure for `NCC1CCC(CNc2nc(NCc3ccccc3OC(F)(F)F)ncc2[N+](=O)[O-])CC1` (centres undefined) is -3.36 °C; for `COc1cc2nc([C@@H]3CCCS(=O)(=O)C3)n(C)c2cc1NC(=O)c1cccc(C(C)(F)F)n1` it is 0.39 °C.
